Experimental data taken from PubChem BioAssay (NCATS).
Records with an inconclusive call do not appear. The source made the active and inactive calls. Unless noted, calls come from the whole dose curve; as a rule, active = well fitted curve in the direction sought with a large enough effect; inconclusive = small, poorly fitted or top-dose-only effect, or another doubt; inactive = no such curve, though single readings can be large; an effect the other way counts as inactive or inconclusive.

How the values were obtained:
[1] = Cell Viability - BJ (AID 421; calls by dose curve;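 note: potency is the fitted concentration of half-maximal effect; cells exposed to compound for 40 hours at 37 °C before readout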); conditions: BJ fibroblast viability, qHTS
Outline: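 Cytotoxicity in human BJ foreskin fibroblasts is scored as loss of cellular ATP after a 40-hour exposure, measured by luciferase luminescence. Controls are DMSO and 100 uM tamoxifen.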

[2] = Cell Viability - Jurkat (AID 426;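 active = dose-dependent loss of cell ATP signal giving a full or clear fitted curve, ranked by lower potency value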;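 note: potency is the fitted concentration of half-maximal effect; cells exposed to compound for 40 hours at 37 °C before ATP read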); conditions: qHTS
Outline: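 Seed 5000 Jurkat E6-1 cells/well; add compound; incubate 40 hr at 37 °C; add CellTiter-Glo; wait 20 min at room temperature; read luminescence. Fit concentration-response with Hill equation for AC50.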

[3] = Cell Viability - Hek293 (AID 427;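 active = compounds whose dose-response curve shows a full or clear partial loss of cell viability, called from curve shape rather than a numeric limit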;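 note: potency is the fitted concentration of half-maximal effect; cells exposed to compound for 40 hours at 37 °C before reading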); conditions: qHTS
Outline: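 qHTS, human embryonic kidney (adenovirus-transformed) cells; 40 hr cpd, 37 °C; CellTiter-Glo ATP luminescence. Norm: DMSO = 0, 100 uM tamoxifen = 100% inhibition. Hill-fit AC50.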

[4] = Cell Viability - HepG2 (AID 433; calls by dose curve;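 note: potency is the fitted concentration of half-maximal effect; cells exposed to compound for 40 hours; potency for ATP loss meaning cytotoxicity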); conditions: qHTS
Outline: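 Cytotoxicity read as ATP loss (CellTiter-Glo luminescence) after 40 hr compound exposure of HepG2, 1500 cells/well, 37 °C. AC50 by Hill equation; 0% set by DMSO, 100% inhibition by 100 uM tamoxifen.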

[5] = Cell Viability - MRC5 (AID 434; calls by dose curve;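 note: potency is the fitted concentration of half-maximal effect; cells exposed to compound for 40 hours at 37 °C; potency reflects cytotoxicity seen as loss of intracellular ATP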); conditions: MRC5 lung fibroblast viability, qHTS
Outline: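 MRC5 normal human lung fibroblasts (1500/well) were treated with compounds for 40 hr at 37 °C in complete medium, and viable cells were measured as intracellular ATP by CellTiter-Glo luminescence. AC50 came from Hill fits, normalized to DMSO and 100 uM tamoxifen.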

[6] = Cell Viability - SK-N-SH (AID 435; calls by dose curve; note: potency is the fitted concentration of half-maximal effect); conditions: SK-N-SH neuroblastoma cell viability qHTS
Outline: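 qHTS cytotoxicity: CellTiter-Glo ATP luminescence after 40 h compound exposure of human neuroblastoma SK-N-SH cells at 37 °C. AC50 derived by Hill-equation fitting, with DMSO as basal and 100 uM tamoxifen as full inhibition.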

[7] = biological target: Mitogen-activated protein kinase 10 (Mus musculus) (UniProt Q61831); assay: JNK3 AlphaScreen Assay (AID 530; active = well fitted curve in either direction with a large enough effect, not every such curve was filed as active;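 note: kinase came from lysate of stimulated human HepG2 cells; signal reports phosphorylation of biotinylated GST-cJun 1-79 at Ser73 with 10 µM ATP; % is set by controls: 0 for no effect and ±100 for the full control effect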); conditions: JNK3 lysate, c-Jun phosphorylation; series mostly up to 57.1 µM
Outline: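 JNK3 came from HepG2 lysates pre-activated with IL-1beta and TNF-alpha and phosphorylated biotinylated GST-cJun (1-79) at 10 uM ATP, pH 7.6, room temperature. Compounds were titrated. AlphaScreen signal used anti-phospho-cJun (Ser73) antibody.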

[8] = Cell Viability - N2a (AID 540); conditions: N2a mouse neuroblastoma cell viability; activity change, negative = cytotoxicity: at 92.2 µM (top of the series);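 note: plate controls were DMSO alone for no effect and tamoxifen control for full effect; nearly all actives have a fitted effect of over 45% in size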
Outline: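 First, 1500 N2a cells per well incubate 5 hr at 37 °C; next, compounds are added and incubated 40 hr at 37 °C; finally CellTiter-Glo is added and luminescence read after 20 min, with AC50 derived by Hill modeling.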

[9] = Cell Viability - NIH 3T3 (AID 541); conditions: NIH 3T3 cell viability, qHTS; activity change, negative = cytotoxicity: at 92.2 µM (top of the series);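 note: cells exposed to compound for 40 hours; plate controls were DMSO alone for no effect and tamoxifen positive control for full effect; nearly all actives have a fitted effect of over 25% in size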
Outline: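 AC50 values reflect concentration-dependent loss of intracellular ATP in NIH 3T3 cells after 40 hr treatment in complete culture medium, quantified by luciferase-based luminescence.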

[10] = Cell Viability - HUV-EC-C (AID 542); conditions: HUV-EC-C endothelial cell viability, qHTS; series mostly up to 92.2 µM;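 note: cells exposed to compound for 40 hours; % is set by controls: 0 for no effect and ±100 for the full control effect; nearly all actives have a fitted effect of over 35% in size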
Outline: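 Decrease in cellular ATP, quantified by luciferase luminescence, reflects toxicity in normal human vascular endothelial HUV-EC-C cells given compound for 40 hr in complete culture medium. Values are AC50s from concentration-response curves.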

[11] = Cell Viability - SH-SY5Y (AID 544); conditions: SH-SY5Y neuroblastoma cell viability; viability change, negative = cytotoxic: at 92.2 µM (top of the series);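 note: cells exposed to compound for 40 hours; nearly all actives have a fitted effect of over 55% in size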
Outline: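 Cytotoxicity is scored as a concentration-dependent fall in intracellular ATP in human SH-SY5Y cells treated 40 hr in complete culture medium. Potency is expressed as AC50 from a Hill equation fit.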

[12] = Cell Viability - Renal Proximal Tubule (AID 545); conditions: renal proximal tubule cells viability, primary cells of rat origin; series mostly up to 91.7 µM;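 note: cells exposed to compound for 40 hours; nearly all actives have a fitted effect of over 40% in size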
Outline: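 Viability taken as intracellular ATP (CellTiter-Glo luminescence) after 40 hr, 37 °C compound treatment of primary proximal tubule cells from rat kidney, 1000 cells/well; Hill-equation fits of qHTS concentration-response data gave AC50.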

[13] = Cell Viability - Mesenchymal (AID 546); conditions: mesenchymal cells viability, qHTS; series mostly up to 91.7 µM;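 note: cells exposed to compound for 40 hours before reading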
Outline: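 Normal human renal glomerulus-derived kidney mesenchymal cells, 1000 per well in complete medium, were treated with compounds for 40 hr at 37 °C. Viability was read as intracellular ATP by CellTiter-Glo luminescence; AC50 values came from Hill-equation fits of qHTS concentration-response data.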

[14] = Cellular Toxicity (caspase-3) HepG2 (AID 654); conditions: HepG2 caspase-3 activation, luminescence; series mostly up to 92.2 µM;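 note: cells exposed to compound for 16 hours before reading; 0% = DMSO alone and 100% = caspase signal from 100 µM tamoxifen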
Outline: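 qHTS, HepG2, 1500 cells/well, complete medium; cpd 16 h 37 °C; Caspase-Glo 3/7, 20 min RT; lum. Norm: DMSO vs 100 uM tamoxifen; AC50 Hill fit.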

[15] = Cellular Toxicity (caspase-3) Jurkat (AID 655); conditions: Jurkat caspase-3 activation, luminescence; caspase-3 activation: at 92.2 µM (top of the series), DMSO = 0%, tamoxifen = 100%;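 note: cells exposed to compound for 16 h at 37 °C before reading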
Outline: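 Luminescent Caspase-Glo 3/7 read-out (20 min, room temperature) after 16 h compound treatment at 37 C of 5000 Jurkat cells per well. AC50 derived by Hill-equation fitting, scaled between DMSO basal and 100 uM tamoxifen stimulation.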

[16] = Cellular Toxicity (caspase-3) HUV-EC-C (AID 656); conditions: HUV-EC-C cells, caspase-3 activation (apoptosis), vehicle = 0, 100 µM tamoxifen = 100%; series mostly up to 92.2 µM
Outline: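 Luminescent Caspase-Glo 3/7 readout after 16 h, 37 °C compound exposure of HUV-EC-C endothelial cells, 1000 per well, complete medium. AC50 derived by Hill fitting, with DMSO as baseline and 100 uM tamoxifen as full activation.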

[17] = Cellular Toxicity (caspase-3) SHSY5Y (AID 657); conditions: SH-SY5Y caspase-3 activation, DMSO zero, 10 µM staurosporine = 100%; series mostly up to 91.7 µM
Outline: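 Luminescent Caspase-Glo 3/7 read-out, 1 hr room temperature, follows 16 hours of compound treatment of SH-SY5Y cells at 37 °C. Normalization: DMSO basal, 10 uM staurosporine as 100%; AC50 values from Hill-equation concentration-response fits.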

[18] = Cellular Toxicity (caspase-3) BJ (AID 658); conditions: BJ fibroblasts, luminescence, normalized: DMSO 0%, staurosporine 100%; series mostly up to 91.7 µM
Outline: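 Luminescent aminoluciferin-substrate cleavage reports caspase 3/7 activity in normal human BJ fibroblasts after 16 hr compound exposure at 37 °C. Normalized to DMSO (basal) and 10 uM staurosporine (100%); AC50 from Hill fit of concentration-response.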

[19] = Cellular Toxicity (caspase-3) MRC-5 (AID 659); conditions: MRC-5 cells, luminescence, normalized: DMSO 0%, 10 µM staurosporine 100%; series mostly up to 91.7 µM
Outline: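 Luminescence from caspase-cleaved aminoluciferin substrate (Caspase-Glo 3/7, 1 hr RT) reports caspase 3/7 activity in MRC-5 lung fibroblasts after 16 hr compound exposure. Normalized to DMSO basal and 10 uM staurosporine as 100%; AC50 from Hill fits.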

[20] = Cell Viability - H-4-II-E (AID 543); conditions: H-4-II-E rat hepatoma viability; series mostly up to 92.2 µM;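 note: cells exposed to compound for 40 hours; % is set by controls: 0 for no effect and ±100 for the full control effect; nearly all actives have a fitted effect of over 35% in size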
Outline: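 Here, cytotoxicity is measured in the rat hepatoma line H-4-II-E as loss of intracellular ATP after 40 hr compound treatment, detected by luciferase luminescence.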

Cc1cc(C)cc(O)c1
inactive: Potency [1] > 92 µM | Potency [2] > 92 µM | Potency [3] > 92 µM | Potency [4] > 92 µM | Potency [5] > 92 µM | Potency [6] > 92 µM | outcome [7] | activity change, negative = cytotoxicity [8] -1.73% | Potency [9] | Potency [10] | Potency [11] | Potency [12] | Potency [13] | Potency [14] | caspase-3 activation [15] 0.986% | outcome [16] | outcome [17] | outcome [18]

CCCCCCCCC/C=C/CC1CC(=O)OC1=O (configuration not stated)
inactive: Potency [1] > 92 µM | Potency [2] > 92 µM | Potency [3] > 92 µM | Potency [4] > 92 µM | Potency [5] > 92 µM | Potency [6] > 92 µM | outcome [7] | activity change, negative = cytotoxicity [8] 11.9% | Potency [9] | Potency [10] | Potency [11] | Potency [12] | Potency [14] | outcome [16] | outcome [17] | outcome [18] | outcome [19]

COC(=O)CCC(=O)OC
inactive: Potency [1] > 92 µM | Potency [2] > 92 µM | Potency [3] > 92 µM | Potency [4] > 92 µM | Potency [5] > 92 µM | Potency [6] > 92 µM | outcome [7] | activity change, negative = cytotoxicity [8] -1.63% | Potency [10] | Potency [20] | Potency [11] | Potency [12] | Potency [13] | Potency [14] | caspase-3 activation [15] 1.38% | outcome [16] | outcome [17] | outcome [18] | outcome [19]

Cc1cc(C)cc(N)c1
inactive: Potency [1] > 92 µM | Potency [2] > 92 µM | Potency [3] > 92 µM | Potency [4] > 92 µM | Potency [5] > 92 µM | Potency [6] > 92 µM | outcome [7] | activity change, negative = cytotoxicity [8] 0.732% | Potency [9] | Potency [10] | Potency [11] | Potency [12] | Potency [13] | Potency [14] | caspase-3 activation [15] 0.537% | outcome [16] | outcome [17] | outcome [18] | outcome [19]

Cc1ccc([N+](=O)[O-])c(N)c1
inactive: Potency [1] > 92 µM | Potency [2] > 92 µM | Potency [3] > 92 µM | Potency [4] > 92 µM | Potency [5] > 92 µM | Potency [6] > 92 µM | outcome [7] | activity change, negative = cytotoxicity [8] -4.55% | Potency [9] | Potency [10] | Potency [20] | Potency [11] | Potency [13] | Potency [14] | caspase-3 activation [15] 1.25% | outcome [16] | outcome [17] | outcome [18] | outcome [19]
